# The entries come from a sample that favours the strongest signals as a whole.
# Legend:
# Assay in all cases: glycan array binding signal (z-score within array); higher = stronger binding
# Conditions in all cases: glycan notation: IUPAC condensed, linker removed
# [1] = target: Fuc(a1-2)Gal(b1-3)GalNAc(b1-3)Gal
# How it was run: (§1)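 The binding signal is a Z-score computed within each array and averaged over linkers. Arrays of the same protein sequence at different concentrations or buffers were also averaged together. Data originate from 3228 arrays in the Consortium for Functional Glycomics database, kept only where the protein sequence was available.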
# [2] = target: Fuc(a1-2)Gal(b1-3)GlcNAc(b1-3)[Fuc(a1-2)Gal(b1-3)GlcNAc(b1-6)]GalNAc
# How it was run: as §1
# [3] = target: Fuc(a1-2)Gal3S(b1-4)GlcNAc
# How it was run: as §1
# [4] = target: Fuc(a1-2)Gal6S(b1-3)GlcNAc
# How it was run: as §1
# [5] = target: Fuc(a1-2)Gal6S(b1-3)GlcNAc6S
# How it was run: as §1
# [6] = target: Fuc(a1-2)Gal6S(b1-4)Glc6S
# How it was run: as §1
# [7] = target: Fuc(a1-2)[Gal(a1-3)]Gal(b1-4)GlcNAc
# How it was run: as §1
# [8] = target: Fuc(a1-2)[Gal(a1-3)]Gal(b1-4)[Fuc(a1-3)]Glc
# How it was run: as §1
# [9] = target: Fuc(a1-2)[GalNAc(a1-3)]Gal(b1-4)GlcNAc(b1-3)Gal(b1-4)GlcNAc
# How it was run: as §1
# [10] = target: Fuc(a1-2)[GalNAc(a1-4)]Gal(b1-4)GlcNAc
# How it was run: as §1
# [11] = target: Fuc(a1-3)[Gal(b1-4)]GlcNAc6S
# How it was run: as §1
# Gal(a1-3)Gal(b1-4)GlcNAc = target: Gal(a1-3)Gal(b1-4)GlcNAc
# How it was run: as §1
# Gal(b1-3)Gal(b1-4)GlcNAc = target: Gal(b1-3)Gal(b1-4)GlcNAc
# How it was run: as §1
# [12] = target: Gal(b1-3)GalNAc(a1-3)[Fuc(a1-2)]Gal(b1-4)Glc
# How it was run: as §1
# [13] = target: Gal(b1-3)GlcNAc(b1-2)[Gal(b1-3)GlcNAc(b1-6)]Man(a1-6)[Gal(b1-3)GlcNAc(b1-2)Man(a1-3)]Man(b1-4)GlcNAc(b1-4)GlcNAc
# How it was run: as §1
# [14] = target: Gal(b1-3)GlcNAc(b1-3)Gal(b1-4)GlcNAc(b1-3)Gal(b1-4)GlcNAc(b1-2)[Gal(b1-3)GlcNAc(b1-3)Gal(b1-4)GlcNAc(b1-3)Gal(b1-4)GlcNAc(b1-6)]Man(a1-6)[Gal(b1-3)GlcNAc(b1-3)Gal(b1-4)GlcNAc(b1-3)Gal(b1-4)GlcNAc(b1-2)Man(a1-3)]Man(b1-4)GlcNAc(b1-4)[Fuc(a1-6)]GlcNAc
# How it was run: as §1
# [15] = target: Gal(b1-3)GlcNAc(b1-3)GalNAc
# How it was run: as §1
# Gal(b1-4)GlcNAc = target: Gal(b1-4)GlcNAc
# How it was run: as §1
# [16] = target: Gal(b1-4)GlcNAc(b1-3)Gal(b1-4)GlcNAc
# How it was run: as §1
# [17] = target: Gal(b1-4)GlcNAc(b1-3)Gal(b1-4)GlcNAc(b1-3)Gal(b1-4)GlcNAc
# How it was run: as §1
# [18] = target: Gal(b1-4)GlcNAc(b1-3)[Gal(b1-4)GlcNAc(b1-6)]Gal(b1-4)GlcNAc
# How it was run: as §1
# Gal6S(b1-3)GlcNAc = target: Gal6S(b1-3)GlcNAc
# How it was run: as §1
# Gal6S(b1-3)GlcNAc6S = target: Gal6S(b1-3)GlcNAc6S
# How it was run: as §1
# Gal6S(b1-4)Glc = target: Gal6S(b1-4)Glc
# How it was run: as §1
# Gal6S(b1-4)Glc6S = target: Gal6S(b1-4)Glc6S
# How it was run: as §1
# Gal6S(b1-4)GlcNAc = target: Gal6S(b1-4)GlcNAc
# How it was run: as §1
# Gal6S(b1-4)GlcNAc6S = target: Gal6S(b1-4)GlcNAc6S
# How it was run: as §1
# GalNAc(b1-3)Gal = target: GalNAc(b1-3)Gal
# How it was run: as §1
# [19] = target: GalNAc3S(b1-4)[Fuc(a1-3)]GlcNAc
# How it was run: as §1
# GalNAc6S(b1-4)GlcNAc = target: GalNAc6S(b1-4)GlcNAc
# How it was run: as §1
binder,measurement,setting,value
PX14343B-bfa-546-20-546 (Bacteroides fragilis) (protein) CDLERYPLTDLSEETFWNSESNAELALTSLYRGSLTDGVEYNPSDWWSYHGMIMMEHLSDNAFDRRGENNPFFKISSGNLTADNAFIKRYWETSYKRIGYCNRFLVGIQNSSESEKKTRMIAEARFLRATQYFYLASYFKNVPLVENVLTGEEANNVTKTSQADILKWCVTEFTAAAADLPRFSAIPAGEAGRACKQAALAFLGRTCMLQKDWKSGAKAFHDIMELGDNAINANYQELFYPSTGTSNKENIFYIQYLENYLGTGLPQHALSAKDGGWSLVNPAADLYESYEFKDGTPFSYDDPRYDPSNLGKDRDPRLDYTIYYNGAIFMGTEYKMSPDYSAAKKEKLDYTSEASRTGFMMRKYFEESTPINDVQSANGLTPVIRYAEVLLGYLECLVEDNQTITQGILDETINAVRGRASVNMPPVTEVTPAKLREIVRHERRIELAMEGIRYWDIMRWGIAHEVLSQKIWGAPYPGSTQYATTTKEVDPTGNYRWYVGKRAFRNPTDYTWPIPQSEQNINPNLRD,glycan array binding signal (z-score),[1],-0.117
same,glycan array binding signal (z-score),[2],-0.126
same,glycan array binding signal (z-score),[3],4.47
same,glycan array binding signal (z-score),[4],2.42
same,glycan array binding signal (z-score),[5],6.35
same,glycan array binding signal (z-score),[6],0.709
same,glycan array binding signal (z-score),[7],-0.126
same,glycan array binding signal (z-score),[8],-0.124
same,glycan array binding signal (z-score),[9],-0.126
same,glycan array binding signal (z-score),[10],-0.115
same,glycan array binding signal (z-score),[11],-0.129
same,glycan array binding signal (z-score),Gal(a1-3)Gal(b1-4)GlcNAc,-0.122
same,glycan array binding signal (z-score),Gal(b1-3)Gal(b1-4)GlcNAc,-0.113
same,glycan array binding signal (z-score),[12],-0.122
same,glycan array binding signal (z-score),[13],-0.117
same,glycan array binding signal (z-score),[14],-0.113
same,glycan array binding signal (z-score),[15],-0.12
same,glycan array binding signal (z-score),Gal(b1-4)GlcNAc,-0.128
same,glycan array binding signal (z-score),[16],-0.132
same,glycan array binding signal (z-score),[17],-0.113
same,glycan array binding signal (z-score),[18],-0.123
same,glycan array binding signal (z-score),Gal6S(b1-3)GlcNAc,9.99
same,glycan array binding signal (z-score),Gal6S(b1-3)GlcNAc6S,6.09
same,glycan array binding signal (z-score),Gal6S(b1-4)Glc,1.73
same,glycan array binding signal (z-score),Gal6S(b1-4)Glc6S,3.07
same,glycan array binding signal (z-score),Gal6S(b1-4)GlcNAc,9.6
same,glycan array binding signal (z-score),Gal6S(b1-4)GlcNAc6S,13.3
same,glycan array binding signal (z-score),GalNAc(b1-3)Gal,-0.123
same,glycan array binding signal (z-score),[19],-0.136
same,glycan array binding signal (z-score),GalNAc6S(b1-4)GlcNAc,10.1

# — the supplement of paper PMC8728848
